Reference: PubChem BioAssay AID1321 (The Scripps Research Institute Molecular Screening Center, 2008)
About 2,600 (1.2%) of roughly 220,000 compounds were called active.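 Rule for the calls: active = activation above the mean of all tested compounds plus 3 SD, set per screening run (cut at about 8.8% in these data); inactive = the rest.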 For the sample, actives were picked, then their nearest neighbours and some compounds at random.

molecular target: Wee1-like protein kinase (Homo sapiens) (UniProt P30291); assay: compounds stabilizing Wee1-luciferase fusion – cell-based, HeLa, Wee1K328M-luciferase, luminescence, primary screen (AID 1321); details: HeLa Luc-Wee1K328M stability, at 5 µM, stronger effect = higher value, 100% = proteasome inhibitor MG132 effect;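 note: cells exposed to compound for 20 h before luminescence read; 0% = DMSO alone and 100% = MG132 at 30 µM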

Reporter increase, active:
CS(=O)(=O)N1CCC(C(=O)N2CCN(c3ccccc3)CC2)CC1 11.4%
C=CCn1c(=S)sc2c(=O)[nH]c(C)nc21 9.98%
O=C(N/N=C/c1ccc(OCC2COCCO2)cc1)c1ccc(Br)cc1 (stereo unspecified) 10.9%
O=C(NNc1cc(Cl)cc(Cl)c1)c1c(F)cccc1Cl 9.07%
O=C(CNCc1ccc(F)cc1)Nc1ccccc1-c1ccccc1 11.8%
CCOC(=O)c1[nH]c(C)c(C(=O)OCC(=O)N2c3ccccc3CC2C)c1C (stereo unspecified) 15.6%
O=C(Nc1cccc2ncccc12)C(Cl)(Cl)Cl 9.1%
COc1ccc(O)c(C(=O)c2cnc3c(c2)c(-c2ccc(F)cc2)c(C#N)c(=O)n3C)c1 9.71%
N#C/C(=C\c1ccc(-c2cccc([N+](=O)[O-])c2)o1)C(=O)NCCN1CCOCC1 9.19%
CCOc1ccc(NC(=S)NC(=O)/C=C/c2ccc(OC)cc2)c([N+](=O)[O-])c1 9.57%
Cc1ccccc1N(C(=O)Cc1cccs1)C(C(=O)NC1CCCCC1)c1cn(C)nc1C (stereo unspecified) 12.1%
Cc1nc2cc(NC(=O)NC3CC3)ccc2n1C 12.8%
CN1CCN(CC(=O)Nc2sc3c(c2C#N)CCC(C(C)(C)C)C3)CC1 (stereo unspecified) 16.5%
CCN1/C(=C/C(=S)Nc2ccccc2)Sc2ccccc21 11.6%
Cc1ccc(C(=O)Nc2cccc3ncccc23)cc1[N+](=O)[O-] 54.1%
CCCNC(=O)NCc1ccc(N2CCCC2=O)cc1 10.3%
CC(=O)Nc1ccc(-c2csc(NC(=O)Nc3ccccc3)n2)cc1 16.9%
CCCCOC(=O)CCCc1ccc([N+](=O)[O-])cc1[N+](=O)[O-] 12.8%
Cc1ccc(Nc2nc(N)nc(CSc3nnc(C)s3)n2)cc1 9.2%

Reporter increase, inactive:
O=C(/C=C/c1ccccc1Cl)Nc1ccc(S(=O)(=O)Nc2ncccn2)cc1 -1.98%
O=C(NCc1cccs1)C1CCN(S(=O)(=O)c2ccc(Cl)cc2)CC1 0.23%
COc1ccc([N+](=O)[O-])cc1N(CC(O)CN(CC(C)C)CC(C)C)S(=O)(=O)c1ccc(C)cc1 (stereo unspecified) -0.64%
Cc1ccccc1NC(=O)Nc1ccccc1N1CCCCC1 2.91%
O=C(O)Cc1csc(NC(=O)CSc2nnnn2-c2ccc(O)cc2)n1 -2.13%
O=C(c1ccco1)N(Cc1nc2ccccc2c(=O)[nH]1)C1CCCC1 -0.38%
O=C1/C(=C/c2coc3ccc(O)cc3c2=O)SC(=S)N1c1ccccc1 -0.03%
COc1ccc(F)cc1S(=O)(=O)N1CCCCC1 2.94%
COc1ccc(CN(Cc2ccc(OC)cc2)C(=O)c2cccs2)cc1 1.79%
Cc1cccc(N(C(=O)Cc2cccs2)C(C(=O)NC2CCCC2)c2ccsc2)c1 (stereo unspecified) -1.49%
Cc1[nH][nH]c(=O)c1C(c1ccc2c(c1)OCO2)c1c(C)[nH][nH]c1=O 1.31%
Cn1nc(C(C)(C)C)c(NC(=O)c2sccc2Cl)c1C(C)(C)C 1.43%
COc1ccccc1NC(=O)c1c(Br)cnn1C 3.35%
Nc1nc(Nc2ccccc2)nc(NCCO)c1[N+](=O)[O-] -3.26%
COc1cc(N2C(=O)CC3(CCCC3)CC2=O)cc(OC)c1OC -3.15%
CC(C)CNC(=O)C(=O)NCc1ccccc1 -2.69%
CCOc1ccc(C2NC(=S)NC3=C2CCc2ccccc23)cc1 (stereo unspecified) 3.12%
O=C(c1cc(COc2c(F)cccc2F)on1)N1CCSCC1 -0.41%
O=C(NCc1csc(-c2cccs2)n1)C1CC1 -1.28%
COc1ccc(/C=N/Nc2nc3ccccc3o2)cc1OC 4.92%
CCc1ccc(S(=O)(=O)Nc2ccc(C)c(NS(C)(=O)=O)c2)cc1 -2.18%
Brc1ccc(-c2n(-c3ccccn3)c3ccccc3[n+]2-c2ccccn2)cc1 3.34%
CN1CCN(c2ccc(S(=O)(=O)N3CCOCC3)cc2NC(=O)CCc2ccccc2)CC1 1.28%
COc1cc(C(F)(F)F)c(C(=O)N(C)c2ccc(Cl)cc2)cn1 -1.97%
NC(=S)N/N=C/c1ccc([N+](=O)[O-])cc1 -3.91%
Cc1ccc(-c2nc(CS(=O)CC(=O)NC3CCCC3)c(C)o2)cc1 (stereo unspecified) 2.35%
CN(C)S(=O)(=O)c1cccc(NC(=S)N/N=C/C(=O)c2ccccc2)c1 -1.91%
CCC(=O)Nc1c(S(=O)(=O)c2ccccc2)c2nc3ccccc3nc2n1Cc1ccccc1 -1.34%
O=C(CSc1nnc(-c2cccs2)n1-c1ccccc1)N1CCN(C(=O)c2ccco2)CC1 -2.17%
O=C(CNCCC1=CCCCC1)Nc1ccccc1N1CCCCCC1 -2.9%
CC(Sc1nnnn1C1CCCCC1)C(=O)O (stereo unspecified) -1.64%
CC1(c2ccccc2)CC(C)(C)N(C(=O)c2cc([N+](=O)[O-])cc([N+](=O)[O-])c2)c2ccccc21 (stereo unspecified) -3.96%
COc1cccc(-n2c(=S)[nH]c3c(oc4ccccc43)c2=O)c1 5.9%
CC(NC(=O)C(C)(C)C)C(c1cccs1)N1CCN(Cc2ccccc2)CC1 (stereo unspecified) -2.56%
COc1cc(C(=O)Nn2c(O)c(C3=c4ccccc4=NC3=O)sc2=S)ccc1O -2.51%
Cn1c2ccccc2c2cc(/C=C(\NC(=O)c3ccccc3)C(=O)NCC(=O)O)ccc21 -0.33%
CCOC(=O)C/C(C)=N\Nc1ccc([N+](=O)[O-])cc1[N+](=O)[O-] -1.73%
Cc1nc2cccnc2nc1C 6.05%
COc1ccc2oc(=O)c(C(=O)N3CCN(c4ccccc4F)CC3)cc2c1 -2.32%
CCN(CC)CCCN=Cc1c(O)n(-c2ccc(C)cc2)c(=O)c2ccccc12 5.68%
Cc1ccc(/C=N/NC(=S)NC2CCCCC2)o1 3.18%
O=C(CN1CCOCC1)Nc1c(-c2ccccc2)c2cc(Br)ccc2[nH]c1=O -2.5%
COc1ccccc1OCCOc1ccc(/C=N/n2cnnc2)cc1 3.34%
COc1ccc(C2c3ccc(O)cc3Oc3ncn(CCCO)c(=N)c32)cc1OC (stereo unspecified) 2.84%
O=C(COc1ccccc1)N1CCN=C1SCc1cccc(F)c1 -0.6%
O=C(NNC(=O)c1cc2c(s1)CCCC2)c1ccccc1 4.34%
O=C(COc1ccc([N+](=O)[O-])cc1Cl)Nn1cnnc1 -0.06%
O=C1C2C3C=CC(C3)C2C(=O)N1c1ccc(S(=O)(=O)Nc2nccs2)cc1 (stereo unspecified) -1.57%
Clc1ccc(C[n+]2cc(-c3ccccc3)n3c2CCC3)cc1 -0.29%
S=c1[nH]nc(-c2cccs2)n1/N=C/c1cn(-c2ccccc2)nc1-c1ccc(Cl)cc1 -0.32%
Cn1nccc1NS(=O)(=O)c1ccc(F)cc1 0.03%
CC(=O)NC(=S)Nc1ccc(NC(=S)NC(=O)c2ccc([N+](=O)[O-])cc2)cc1 1.61%
O=c1cc(CSc2ccc(Cl)cc2)nc(N2CCOCC2)[nH]1 4.27%
Cc1nc(N2CCCCC2)sc1C=O -0.49%
CCOC(=O)C1CCN(c2c(Nc3cc(C)cc(C)c3)c(=O)c2=O)CC1 -2.25%
COc1ccc(O)c(C(=O)c2cnc3onc(C(C)C)c3c2)c1 -2.73%
N/C(=N\S(=O)(=O)c1cc(C(F)(F)F)cc(C(F)(F)F)c1)c1cccs1 -2.49%
O=C(Cc1ccccc1)Nc1cccc(C(=O)N/N=C/c2ccco2)c1 -1.22%
COc1ccc(-c2noc(-c3ccc(C)cc3)n2)cc1 -0.18%
O=C1NC(=Nc2ccc(Cl)cc2)SC1Cc1cccc(Cl)c1Cl (stereo unspecified) -1.02%
O=C(N/N=C/c1cccc([N+](=O)[O-])c1)c1ccncc1 2.44%
O=S(=O)(Nc1ccc(Cl)cn1)c1cnc(Cl)c(Br)c1 -0.3%
NC(=S)N/N=C/c1coc2cc(Cl)ccc2c1=O 7.29%
CCc1c(C)sc(NC(=O)/C=C/c2ccc3c(c2)OCO3)c1C(=O)OC -2.27%
O=C(CCl)Nc1cccc(CP(=O)(c2ccccc2)c2ccccc2)c1 1.71%
O=C(Cn1cnc2ccccc2c1=O)Nc1cccc(S(=O)(=O)N2CCCCC2)c1 -0.22%
O=C(CSc1nc2[nH]ncc2c(=O)n1-c1ccccc1)N1CCCc2ccccc21 -1.42%
CCOc1cc2c(Cl)ncnc2c(OCC)c1OCC -3.14%
Cc1cc(=O)[nH]c(N/N=C/c2ccc3c(c2)OCCO3)n1 3.95%
CCC(=O)/C=C1\Sc2ccccc2N1CC -1.98%
NS(=O)(=O)c1ccc(NC2=CC(c3ccc(F)cc3)N(c3ccc(S(N)(=O)=O)cc3)C2=O)cc1 (stereo unspecified) 0.72%
Cc1nn(-c2ccccc2)c(=O)c2noc(C)c12 3.18%
Cc1ccc2[nH]c(=O)c(CC=C(Cl)Cl)c(C)c2c1 -1.17%
N#Cc1ccc(Oc2ccc(C(F)(F)F)cc2NC(=O)c2ccc(F)cc2)cc1 2.35%
C=CCc1ccc(OCCOc2cccc(/C=N/n3cnnc3)c2)c(OC)c1 0.6%
Cc1ccc(C(=O)OC(C)CN2CCOCC2)cc1 (stereo unspecified) 2.34%
O=C(CCNc1n[nH]c(=O)[nH]c1=O)N/N=C\c1ccc(Br)cc1 -1.51%
